In PubChem BioAssay (EPA / NIEHS):
Activity calls are given as the source filed them. The calls were made as follows: active = hit-call score of the fitted dose curve at least 0.9, where 1 is the maximum; inactive = score below 0.9.

Assays:
[1] = read-out: Human Leukocyte Antigen - DR isotype (HLADR), HLA-DRA (gene 3122); assay: BSK_3C_HLADR: BioMAP Diversity Plus: 3C Assay for Human Leukocyte Antigen - DR isotype (HLADR) Biomarker Activity (AID 2283019); conditions: primary human endothelial cells (HUVEC); actives raise or lower the signal
Procedure, shortened: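 ELISA readout of surface HLA-DR on human umbilical vein endothelium, taken 24 h after chemical treatment. Gain- and loss-of-signal were both fitted relative to DMSO.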

[2] = read-out: Interleukin-8 (IL8), CXCL8 (gene 3576); assay: BSK_3C_IL8: BioMAP Diversity Plus: 3C Assay for Interleukin-8 (IL8) Biomarker Activity (AID 2283020); conditions: primary human endothelial cells (HUVEC); actives raise or lower the signal
Procedure, shortened: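 IL-8 was measured by ELISA in HUVEC cultures 24 h after chemical dosing, with gain or loss of signal fitted relative to DMSO. Parallel SRB total-protein staining tracked overt cytotoxicity.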

[3] = read-out: Monokine induced gamma interferon (MIG), CXCL9 (gene 4283); assay: BSK_3C_MIG: BioMAP Diversity Plus: 3C Assay for Monokine induced gamma interferon (MIG) Biomarker Activity (AID 2283021); conditions: primary human endothelial cells (HUVEC); actives raise or lower the signal;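 as to AC50: MIG protein level measured by immunoassay in the treated endothelial cultures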
Procedure, shortened: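 ELISA measurement of MIG in human umbilical vein endothelial cells 24 h after treatment. Cytotoxicity tracked by SRB staining in parallel cultures; gain or loss of signal fitted relative to DMSO.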

[4] = BSK_3C_SRB: Viability Assessment in the BioMAP Diversity Plus: 3C Assay (AID 2283023); conditions: primary human endothelial cells (HUVEC);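 also: cells read 24 h after compound dosing; fitted both ways against DMSO so a hit may be signal rise or drop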
Procedure, shortened: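 Absorbance at 560 nm of sulforhodamine B-stained (0.1%) total protein served as a cytotoxicity readout in human umbilical vein endothelial cells, 24 h after chemical treatment. Signal was fitted bidirectionally relative to DMSO.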

[5] = read-out: Matrix Metallopeptidase 1 (MMP1), MMP1 (gene 4312); assay: BSK_BE3C_MMP1: BioMAP Diversity Plus: BE3C Assay for Matrix Metallopeptidase 1 (MMP1) Biomarker Activity (AID 2283024); conditions: primary human bronchial epithelial cells; actives raise or lower the signal
Procedure, shortened: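 ELISA measurement of MMP-1 after 24 h compound exposure of primary human bronchial epithelial cells. Changes in either direction fitted relative to DMSO; parallel SRB staining checked overt cytotoxicity.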

[6] = BSK_3C_Vis: BioMAP Diversity Plus: 3C Assay for Morphology Visualization (AID 2283025); conditions: primary human endothelial cells (HUVEC);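 also: fitted both ways so gain or loss versus DMSO counts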;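 as to AC50: light microscopy image of cell morphology used as background control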
Procedure, shortened: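 Light-microscopy visualization of HUVEC cultures at 24 h post-treatment, with DMSO as baseline for bidirectional fitting.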

[7] = read-out: Pselectin, SELP (gene 6403); assay: BSK_4H_Pselectin: BioMAP Diversity Plus: 4H Assay for Pselectin Biomarker Activity (AID 2283026); conditions: primary human endothelial cells (HUVEC); actives raise or lower the signal
Procedure, shortened: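 ELISA of surface P-selectin on HUVEC, 24 h after dosing, with parallel SRB staining (0.1% after 10% TCA fixation, 560 nm) for overt cytotoxicity. Activity fitted in both directions relative to DMSO.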

[8] = BSK_4H_SRB: Viability Assessment in the BioMAP Diversity Plus: 4H Assay (AID 2283027); conditions: primary human endothelial cells (HUVEC);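 also: cells exposed to compound for 24 h before staining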
Procedure, shortened: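 HUVEC, 24 h post-dose; 10% TCA fix, 0.1% SRB stain, A560 nm. Total protein = overt cytotoxicity, parallel to biomarker read. Bidirectional fit vs DMSO baseline.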

[9] = BSK_BE3C_SRB: Viability Assessment in the BioMAP Diversity Plus: BE3C Assay (AID 2283028); conditions: primary human bronchial epithelial cells;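 as to AC50: fitted both ways so AC50 may mark signal gain or loss versus DMSO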
Procedure, shortened: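 Cells (human bronchial epithelial, primary) are treated with chemicals, and after 24 h the parallel cultures are fixed in 10% TCA. These are then stained with 0.1% SRB and read at 560 nm. Gain or loss of signal is fitted relative to DMSO.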

[10] = read-out: Thrombomodulin, THBD (gene 7056); assay: BSK_3C_Thrombomodulin: BioMAP Diversity Plus: 3C Assay for Thrombomodulin Biomarker Activity (AID 2283029); conditions: primary human endothelial cells (HUVEC); actives raise or lower the signal
Procedure, shortened: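 ELISA measurement of thrombomodulin on HUVEC surface 24 h after chemical dosing; activity fitted in both directions relative to DMSO vehicle.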

[11] = read-out: Vascular endothelial growth factor receptor 2 (Homo sapiens) (UniProt P35968); assay: BSK_4H_VEGFRII: BioMAP Diversity Plus: 4H Assay for Vascular endothelial growth factor receptor 2 (VEGFR2) Biomarker Activity (AID 2283031); conditions: primary human endothelial cells (HUVEC); actives raise or lower the signal;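 as to AC50: cell-surface VEGFR2 protein level quantified by ELISA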
Procedure, shortened: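 ELISA read-out of VEGFRII in primary human umbilical vein endothelium, taken 24 h after chemical treatment. Responses are expressed relative to DMSO, with bidirectional fitting.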

[12] = read-out: Human Leukocyte Antigen - DR isotype (HLADR), HLA-DRA (gene 3122); assay: BSK_BE3C_HLADR: BioMAP Diversity Plus: BE3C Assay for Human Leukocyte Antigen - DR isotype (HLADR) Biomarker Activity (AID 2283032); conditions: primary human bronchial epithelial cells; actives raise or lower the signal
Procedure, shortened: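 Cell-surface HLA-DR ELISA readout at 24 h after dosing in the BE3C primary human lung bronchial epithelial system; gain or loss of signal against DMSO, with parallel sulforhodamine B staining of total protein for overt cytotoxicity.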

[13] = read-out: Vascular cell adhesion molecule 1 (VCAM1), VCAM1 (gene 7412); assay: BSK_4H_VCAM1: BioMAP Diversity Plus: 4H Assay for Vascular cell adhesion molecule 1 (VCAM1) Biomarker Activity (AID 2283033); conditions: primary human endothelial cells (HUVEC); actives raise or lower the signal
Procedure, shortened: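 VCAM-1 ELISA read 24 h after chemical dosing of HUVEC in the BioMAP 4H system, with gain or loss of signal fitted relative to DMSO. Parallel SRB staining (560 nm) checked overt cytotoxicity.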

[14] = read-out: Interferon-gamma inducible Protein 10 (IP10), CXCL10 (gene 3627); assay: BSK_BE3C_IP10: BioMAP Diversity Plus: BE3C Assay for Interferon-gamma inducible Protein 10 (IP10) Biomarker Activity (AID 2283034); conditions: primary human bronchial epithelial cells; actives raise or lower the signal
Procedure, shortened: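 IP-10 quantified by ELISA in human primary bronchial epithelial cell cultures at 24 hours post-dosing. Gain or loss of signal fitted relative to DMSO; parallel SRB staining assessed overt cytotoxicity.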

[15] = read-out: Monokine induced gamma interferon (MIG), CXCL9 (gene 4283); assay: BSK_BE3C_MIG: BioMAP Diversity Plus: BE3C Assay for Monokine induced gamma interferon (MIG) Biomarker Activity (AID 2283035); conditions: primary human bronchial epithelial cells; actives raise or lower the signal;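 also: MIG protein measured by ELISA in BE3C cultures after 24 h of dosing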
Procedure, shortened: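 Dose cells (human primary bronchial epithelial), incubate 24 h, quantify MIG by ELISA, then fit concentration–response in both directions relative to DMSO control.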

[16] = read-out: Transforming growth factor beta 1 (TGFb1), TGFB1 (gene 7040); assay: BSK_BE3C_TGFb1: BioMAP Diversity Plus: BE3C Assay for Transforming growth factor beta 1 (TGFb1) Biomarker Activity (AID 2283036); conditions: primary human bronchial epithelial cells; actives raise or lower the signal
Procedure, shortened: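 ELISA readout of TGF-b1 from human lung bronchial epithelial primary cells, taken 24 h post-treatment. Gain or loss of signal fitted relative to DMSO baseline, with parallel SRB staining for overt cytotoxicity.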

[17] = read-out: Plasminogen activator inhibitor-1 (PAI1), SERPINE1 (gene 5054); assay: BSK_BE3C_PAI1: BioMAP Diversity Plus: BE3C Assay for Plasminogen activator inhibitor-1 (PAI1) Biomarker Activity (AID 2283037); conditions: primary human bronchial epithelial cells; actives raise or lower the signal
Procedure, shortened: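 PAI-1 was measured by ELISA in human primary bronchial epithelial cultures 24 h after chemical dosing, with cytotoxicity checked by SRB total-protein staining in parallel cultures. Activity was fitted in both directions relative to DMSO.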

[18] = read-out: urokinase plasminogen activator (uPA), PLAU (gene 5328); assay: BSK_BE3C_uPA: BioMAP Diversity Plus: BE3C Assay for urokinase plasminogen activator (uPA) Biomarker Activity (AID 2283038); conditions: primary human bronchial epithelial cells; actives raise or lower the signal;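 also: uPA protein level quantified by ELISA in cell cultures; uPA read one day after compound addition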
Procedure, shortened: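 Bronchial epithelial cells (human, primary); chemical 24 h; uPA by ELISA; bidirectional fit vs DMSO. SRB (0.1%, after 10% TCA fixation, 560 nm) in parallel cultures for cytotoxicity.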

[19] = read-out: Urokinase-type plasminogen activator receptor (uPAR), PLAUR (gene 5329); assay: BSK_4H_uPAR: BioMAP Diversity Plus: 4H Assay for Urokinase-type plasminogen activator receptor (uPAR) Biomarker Activity (AID 2283030); conditions: primary human endothelial cells (HUVEC); actives raise or lower the signal
Procedure, shortened: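 Cell-surface uPAR ELISA signal, measured 24 h after dosing human umbilical vein endothelial cells, was analyzed with bidirectional fitting relative to DMSO. Parallel SRB staining of total protein tracked overt cytotoxicity.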

Measured: AC50

CCOP(=S)(OCC)Oc1ccc([N+](=O)[O-])cc1
inactive: [1] | [2] | [3] | [4] | [5] | [7] | [8] | [10] | [11] | [12] | [13] | [14] | [15] | [16] | [17] | [18]
active: [6] 39 µM | [9] 21.5 µM

CCOP(=S)(OCC)Oc1ccc2c(C)c(Cl)c(=O)oc2c1
active: [9] 20 µM | [10] 6.69 µM
inactive: [1] | [2] | [3] | [4] | [5] | [6] | [7] | [11] | [12] | [13] | [14] | [15] | [16] | [18]

N#CSCSC#N
inactive: [5] | [9] | [11] | [12] | [14] | [15] | [16] | [17] | [18]
active: [2] 11.7 µM | [3] 10.8 µM | [4] 4.78 µM | [6] 5.45 µM | [7] 5.1 µM | [10] 13.5 µM | [19] 5.82 µM | [13] 6.29 µM

CCOP(=O)(OCC)Oc1cc(C)nc(C(C)C)n1
inactive: [2] | [3] | [4] | [5] | [7] | [8] | [9] | [10] | [11] | [12] | [13] | [14] | [15] | [16] | [17] | [18]
active: [1] 20 µM | [6] 39 µM

C[N+]1(C)CCCCC1
inactive: [1] | [2] | [3] | [4] | [5] | [6] | [7] | [8] | [9] | [10] | [19] | [11] | [12] | [13] | [14] | [15] | [17] | [18]
active: [16] 0.193 µM

CCOP(=S)(OCC)SCCSCC
active: [6] 9.8 µM
inactive: [1] | [2] | [3] | [4] | [5] | [7] | [8] | [9] | [10] | [11] | [12] | [13] | [14] | [15] | [16] | [17] | [18]

CCC(=NOC/C=C/Cl)C1=C(O)CC(C2CCOCC2)CC1=O (configuration not stated)
inactive: [1] | [2] | [3] | [4] | [5] | [6] | [7] | [9] | [10] | [19] | [11] | [12] | [13] | [14] | [15] | [16] | [17] | [18]

C=C(C)[C@H]1Cc2c(ccc3c2O[C@@H]2COc4cc(OC)c(OC)cc4[C@@H]2C3=O)O1
active: [1] 3.82 µM | [2] 20 µM | [4] 12.9 µM | [6] 0.468 µM | [7] 10.3 µM | [11] 3.97 µM | [12] 6.33 µM | [13] 8.68 µM | [14] 20 µM
inactive: [3] | [5] | [9] | [10] | [15] | [16] | [17] | [18]

CCOP(=S)(OCC)OC(Cl)C(Cl)(Cl)Cl (configuration not stated)
active: [1] 12.2 µM | [4] 14.9 µM | [6] 39.8 µM | [7] 29.4 µM
inactive: [2] | [3] | [5] | [9] | [10] | [19] | [11] | [12] | [13] | [14] | [15] | [16] | [17] | [18]

CCC(=O)Nc1ccc(Cl)c(Cl)c1
inactive: [2] | [3] | [4] | [5] | [7] | [9] | [10] | [19] | [11] | [12] | [13] | [15] | [17] | [18]
active: [1] 6.03 µM | [6] 9.8 µM | [14] 27.2 µM | [16] 3.97 µM
